Consider 3 compounds from PubChem BioAssay.

Records with an inconclusive call do not appear. Calls of active or inactive are those of the source. Unless noted, no cut-off is given here; in the data, nearly all actives have AC50 up to about 30 µM.

A short description of experiment [1]: growth inhibition of DIPG glioma cells, dose response, cell-based, SU-DIPG-XIII, MIPE4.0, CellTiter-Glo, qHTS (AID 1347061; cut-off not given, nearly all actives have AC50 up to about 37 µM;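 note: cells exposed to compound for 48 hours before readout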). Particulars: SU-DIPG-XIII viability, CellTiter-Glo ATP luminescence.
A short description of experiment [2]: growth inhibition of DIPG glioma cells, dose response, cell-based, JHH-DIPG-1, MIPE4.0, CellTiter-Glo, qHTS (AID 1347062; cut-off not given, nearly all actives have AC50 up to about 27 µM;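 for AC50: cells exposed to compound for two days before readout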). Particulars: JHH-DIPG-1 viability, CellTiter-Glo ATP luminescence.
Experiment [3] is described as follows: growth inhibition of DIPG glioma cells, dose response, cell-based, SU-DIPG-XIII, MIPE5.0, CellTiter-Glo, qHTS (AID 1347064; cut-off not given, nearly all actives have AC50 up to about 23 µM). Particulars: SU-DIPG-XIII viability, CellTiter-Glo ATP luminescence.
Experiment [4] in a line: SU-DIPG-VI glioma cell viability, MIPE4.0 library, CellTiter-Glo luminescence, qHTS (AID 1347066).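 Note: cells exposed to compound for 48 hours before readout.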 As to conditions: CellTiter-Glo ATP luminescence.
Experiment [5] can be described thus: JHH-DIPG-1 glioma cell viability, MIPE5.0 library, CellTiter-Glo luminescence, qHTS (AID 1347067; cut-off not given, nearly all actives have AC50 up to about 26 µM;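 note: cells exposed to compound for 48 hours before readout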). As to conditions: JHH-DIPG-1 glioma viability, CellTiter-Glo ATP luminescence.
Experiment [6] can be described thus: SU-DIPG-XXV glioma cell viability, MIPE5.0 library, qHTS (AID 1347068; cut-off not given, nearly all actives have IC50 up to about 30 µM).
Experiment [7] is described as follows: growth inhibition of DIPG glioma cells, dose response, cell-based, SU-DIPG-IV, MIPE4.0, CellTiter-Glo, qHTS (AID 1347063).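 Note: compound exposure lasted 48 hours before the viability readout.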 As to conditions: SU-DIPG-IV viability, CellTiter-Glo ATP luminescence.
Experiment [8] can be described thus: sensitizers of A549 cells to miR-34 induction, primary screen, imaging, A549 dox-inducible miR-34, nuclei and caspase counts (AID 1347080;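 active = compounds whose cell count with miR-34 switched on is under 0.7 times the count with it off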). Particulars: A549 miR-34 inducible, Hoechst nuclei count, 48 h.
Experiment [9] is described as follows: viability rescue of complex I mutant cybrids, primary screen, cell-based, galactose medium, ATP luminescence (AID 1645843;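 active = z-score of at least 1.8 in each of two replicates, scored against plate mean and spread of sample wells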;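 note: positive z means more ATP and so rescue of galactose-driven cybrid death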). As to conditions: complex I mutant cybrid cells, 72 h, stronger effect = higher value.
Experiment [10] is described as follows: viability loss in pontine glioma line – cell-based, SU-DIPG-XXV, MIPE5.0, CellTiter-Glo, qHTS, dose response (AID 1347065; cut-off not given, nearly all actives have AC50 up to about 26 µM;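 note: cells exposed to compound for 48 hours before ATP readout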). Particulars: CellTiter-Glo ATP luminescence.
Experiment [11] in a line: survival rescue of mitochondrial mutant cells in low glucose, primary screen, MELAS cybrids, Rieske KO mouse fibroblasts, CellTiter-Glo (AID 1508586;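 active = mean z-score across replicates of 1.96 or higher in either the MELAS or the Rieske mutant cell line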;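 note: z relative to plate mean and SD of compound and empty wells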).
Setting [12] is: measured here: relative caspase fold change +Dox/-Dox.
Setting [13] is: measured here: total cells with miR-34 induction, stronger effect = lower value.
Where [14] appears, read: measured here: total cells without miR-34 induction.

In the case of `CCOC(=O)c1c(/C(C#N)=C\N)c2ccc(Cl)c(Cl)c2n1C`, the outcome in [1], in experiment [2], in experiment [3], in [4], in experiment [5] and in experiment [6] was inactive.

As for `COc1ccc2c(c1)[C@]13CCCCC1C(C2)N(C)CC3` (stereo partly drawn), the outcome in [2], in experiment [7] and in [4] was inactive. The fold change in [8] (stronger effect = lower value) was 0.884 (inactive); in experiment [8] (setting [12]), 1.91. In addition, the cell count amounted to 7550 in experiment [8] (setting [13]) and 8540 in [8] (setting [14]). The z-score in experiment [9] was 0.055 (inactive).

Take `O=C(NCC1CCOCC1)c1cnc(Nc2ccc(Cl)cc2Cl)nc1C(F)(F)F`: the call in experiment [1], in [3], in experiment [10], in [4], in experiment [5] and in experiment [6] was inactive. The AC50 in [2] is 18.7 µM (active); in experiment [7] it was 10.5 µM (active). In addition, the fold change in experiment [8] (stronger effect = lower value, cell number ratio, induced over uninduced) is 0.931 (inactive); in [8] (setting [12]), 1.15. For the same compound, the cell count in [8] (setting [13]) is 8190; in experiment [8] (setting [14]), 8790. In addition, the z-score in experiment [11] (MELAS cybrid survival, CellTiter-Glo 48 h, stronger effect = higher value) was -0.266 (inactive); in experiment [11] (Rieske KO mouse fibroblast survival, CellTiter-Glo 72 h) it was -0.797.
